The values below come from the supplement of paper PMC8699584.

One assay concerns Molm13. Kind of assay: cell viability relative to DMSO control (bortezomib = 0%); higher = less growth inhibition. The following applies: 10 nM; 72 h. Summed up:
(§1)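 Acute myeloid leukemia cells, 1000 per well in 50 µL, were incubated for 72 h on 384-well plates with 679 approved and investigational compounds, each at a single 10 nM dose. Viability was read by CellTiter-Glo luminescence. Values were expressed as percentages through per-plate linear regression against DMSO-treated (100%) and positive-control-treated (0%) cells.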

The next assay has as its system Mv4-11. Described as above. The following applies: 10 nM; 72 h. The essentials: as §1

“And” between values parts separate entries of the source, which are not always exact repeats. Equal entries are not always repeated. Structures can show the parent of a compound that is named as a salt. ± gives the standard deviation of the averaged measurements.

The term cell viability denotes a read-out of living cells in per cent, often relative to untreated cells. Regarding `CC(=O)CC(c1ccccc1)c1c(O)c2ccccc2oc1=O` (centres undefined) [Warfarin sodium], the cell viability in the assay with Molm13 came out at 105 ± 6.5%; with Mv4-11 it was 114 ± 4.9%.

In the case of `O=C1NC(=O)C(c2cnc3ccccn23)=C1c1cn2c3c(cc(F)cc13)CN(C(=O)N1CCCCC1)CC2`, the cell viability in the assay on Molm13 worked out at 125 ± 6.1%; with Mv4-11, 89.9 ± 4.6%.

`CN(C)S(=O)(=O)c1ccc2c(c1)/C(=C/c1cc3c([nH]1)CCCC3)C(=O)N2`: the cell viability is 113 ± 3.4% in the assay on Molm13 and 109 ± 1.4% with Mv4-11.

As for `Cn1ncc(Cl)c1-c1cc(C(=O)N[C@H](CN)Cc2cccc(F)c2)sc1Cl` [Afuresertib], the cell viability in the assay on Molm13 is 111 ± 4.8%; in the assay on Mv4-11, 113 ± 2.5%.

On to `C=CC(=O)N1CCC(Oc2cc3c(Nc4ccc(Cl)c(Cl)c4F)ncnc3cc2OC)CC1` [Poziotinib (HM781-36B)], for which the cell viability with Molm13 was found to be 111.4 ± 0.44%; with Mv4-11, 113 ± 10%.

For the molecule `Cc1ccc(S(=O)(=O)/C=C/C#N)cc1`, the cell viability in the assay on Molm13 was determined as 87.5 ± 24%; in the assay with Mv4-11 it was 98.8 ± 3.1%.

As to `O=c1ccc2ccccc2o1` [Coumarin], the cell viability is 114 ± 8% in the assay on Molm13 and 114 ± 24% in the assay with Mv4-11.

Take `Nc1ncnc2n[nH]c(Nc3ccc(F)cc3)c12`: the values for the cell viability in the assay with Molm13 and in the assay with Mv4-11 were 102 ± 11% and 105 ± 3.4%, respectively.

As to `CS(=O)(=O)c1ccc(-c2nc(-c3ccc(F)cc3)c(-c3ccncc3)[nH]2)cc1`, the results for the cell viability in the assay on Molm13 and in the assay on Mv4-11 were 108 ± 14% and 100.3 ± 0.91%, respectively.

In the case of `Nc1ncnc2c1ncn2[C@@H]1O[C@H](COP(=O)(O)O)[C@@H](O)[C@H]1O` [Adenosine 5'-monophosphate], the cell viability in the assay on Molm13 is 96 ± 7.5%; in the assay on Mv4-11, 113 ± 2.5%.

As to `CNc1nc(Nc2cnn([C@H]3CCN(C4COC4)C[C@@H]3F)c2Cl)ncc1C(F)(F)F`, the cell viability was 99.6 ± 15% in the assay with Molm13 and 106 ± 2.4% in the assay with Mv4-11.

For `FC(F)(F)c1ccc(/C=C/c2nc(COc3ccc(CCCCn4ccnn4)cc3)co2)cc1` [Mubritinib (TAK 165)], the cell viability in the assay with Molm13 was 107 ± 9%; in the assay on Mv4-11, 104 ± 7.6%.

For the molecule `O=C(NCc1cccc(O)c1)Nc1nc(-c2ccncc2)cs1`, the cell viability was determined as 88.6 ± 11% in the assay on Molm13 and 121 ± 9% in the assay on Mv4-11.

For the molecule `C=CC(=O)Nc1cccc(Nc2nc(Nc3ccc(Oc4ccnc(C(=O)NC)c4)cc3)ncc2F)c1`, the cell viability worked out at 114 ± 24% in the assay with Molm13 and 108 ± 9.3% in the assay with Mv4-11.

As for `COC(=O)c1c2c(c3ccccc3c1O)OC(C)(C)C=C2` [Mollugin], the cell viability was 98 ± 1.6% in the assay on Molm13 and 100 ± 7.8% in the assay on Mv4-11.

Turning to `O=c1c(O)c(-c2cc(O)c(O)c(O)c2)oc2cc(O)cc(O)c12` [Myricetin], the cell viability in the assay on Molm13 was 106 ± 20%; in the assay on Mv4-11, 114 ± 17%.

In the case of `CC(C)c1ccc2oc3nc(N)c(C(=O)O)cc3c(=O)c2c1` [Amlexanox], the cell viability in the assay with Molm13 worked out at 96.8 ± 11%; in the assay with Mv4-11, 92.6 ± 2.2%.

Consider `COc1ccc(-c2cc(=O)c3c(O)cc(O)cc3o2)cc1O` [Diosmetin], for which the cell viability amounted to 93.4 ± 11% in the assay with Molm13 and 96.8 ± 6.3% in the assay on Mv4-11.

On to `NC(=O)Nc1cc(-c2cccc(F)c2)sc1C(=O)N[C@H]1CCCNC1`, for which the cell viability in the assay with Molm13 is -11.2 ± 3.9%; with Mv4-11 it was -9.83 ± 4.2%.

`O=C1Cc2c([nH]c3ccc(Br)cc23)-c2ccccc2N1` [KenPaullone]: the cell viability in the assay on Molm13 was 91.6 ± 2.8%; in the assay with Mv4-11 it was 95.2 ± 16%.

On to `CC(C)(C)c1ccc(S(=O)(=O)/C=C/C#N)cc1`, for which the results for the cell viability with Molm13 and with Mv4-11 were 108 ± 16% and 98.9 ± 4.4%, respectively.

As for `CC1(C)CNc2cc(NC(=O)c3cccnc3NCc3ccncc3)ccc21` [Motesanib (AMG-706)], the cell viability in the assay on Molm13 turned out to be 106 ± 20%; with Mv4-11, 107 ± 5.2%.

`CCCCCCCCCCCCCCCCCCOP(=O)([O-])OC1CC[N+](C)(C)CC1` [Perifosine (KRX-0401)]: the figures for the cell viability in the assay with Molm13 and with Mv4-11 were 93.8 ± 14% and 110 ± 5.1%, respectively.

In the case of `O=S(=O)(c1cccc2cnccc12)N1CCCNCC1` [Fasudil], the cell viability in the assay with Molm13 was 109 ± 12%; in the assay on Mv4-11 it was 104 ± 9.1%.

`Nc1cccc(-c2nc(N3CCOCC3)c3oc4ncccc4c3n2)c1` [PIK-inhibitors]: the cell viability stood at 82.5 ± 19% with Molm13 and 103 ± 15% in the assay with Mv4-11.

Take `Cn1cc(/C=C2\C(=O)Nc3cccnc32)c2ccccc21`: the cell viability was 104 ± 17% with Molm13 and 107 ± 3.6% with Mv4-11.

Regarding `Cn1cc(C2=C(c3cccc(N)c3)C(=O)NC2=O)c2ccccc21`, the cell viability came to 114.2 ± 0.55% in the assay with Molm13 and 113 ± 3.2% in the assay with Mv4-11.

As for `Nc1ncnc2c1c(-c1cnc3[nH]ccc3c1)nn2C1CCCC1`, the cell viability is 118 ± 2.6% in the assay with Molm13 and 125 ± 14% in the assay on Mv4-11.

Consider `O=c1cc(-c2ccccc2)oc2c(O)c(O)ccc12` [7,8-Dihydroxyflavone], for which the cell viability with Molm13 worked out at 108 ± 16%; in the assay on Mv4-11, 104 ± 4%.

On to `COc1cc2ccc(=O)oc2cc1O` [Scopoletin], for which the results for the cell viability with Molm13 and with Mv4-11 were 102.2 ± 0.33% and 109.9 ± 0.78%, respectively.

In the case of `CNS(=O)(=O)C[C@H]1CC[C@H](N(C)c2[nH]cnc3nccc2-3)CC1` [Oclacitinib], the figures for the cell viability with Molm13 and in the assay on Mv4-11 were 96.5 ± 22% and 107 ± 18%, respectively.

On to `O=c1cc(N2CCOCC2)oc2c1ccc1ccccc12`, for which the cell viability is 98.1% and 100% in the assay on Molm13; 103% and 110% in the assay with Mv4-11.

Consider `N#CC[C@H](C1CCCC1)n1cc(-c2ncnc3[nH]ccc23)cn1` [Ruxolitinib], for which the cell viability in the assay on Molm13 came out at 105 ± 10%; with Mv4-11, 111.1 ± 0.83%.

Turning to `CC(C)c1cnc(NC(=O)Cc2ccccc2)s1`, the cell viability was 92.8 ± 37% in the assay with Molm13 and 98.7 ± 9.3% in the assay with Mv4-11.

Consider `NCCNS(=O)(=O)c1cccc2cnccc12` [H-9 (hydrochloride)], for which the cell viability in the assay on Molm13 was 114 ± 24%; with Mv4-11, 111 ± 4.7%.

As for `N#CC[C@H](C1CCCC1)n1cc(-c2ncnc3[nH]ccc23)cn1`, the cell viability with Molm13 was 87.6 ± 8.3%; in the assay with Mv4-11, 109 ± 4%.

Take `COc1ccc(Cl)c(Nc2nc3ccccc3nc2NS(=O)(=O)c2cccc(NC(=O)C(C)(C)N)c2)c1` [Pilaralisib (XL147)]: the figures for the cell viability in the assay on Molm13 and with Mv4-11 were 117 ± 4% and 110 ± 11%, respectively.
